Data taken from PubChem BioAssay (Tox21).
“And” between values parts separate entries of the source, which are not always exact repeats. Equal values may be shown once. Records with an inconclusive call do not appear. Where a call stands in place of a potency, no number is given. The source made the active and inactive calls. Calls come from the whole dose curve; as a rule, active = well fitted cell-killing curve with a large enough effect in the repeat runs; inconclusive = weak or mixed curves, or effect the other way; inactive = no such curve, though single readings can be large or run the other way.
Potency is the fitted concentration of half-maximal effect.

Test: qHTS assay to identify small molecule antagonists of the glucocorticoid receptor (GR) signaling pathway - cell viability counter screen (AID 720693); note: nearly all actives have a fitted effect of over 55% in size
Conditions: GR-bla HeLa viability, CellTiter-Glo luminescence, 18 h, with 5 nM dexamethasone present; series mostly up to 58.5 µM
For CCCCOCCOC(=O)c1ccccc1C(=O)OCCOCCCC, the Potency was “inactive”. With O=C(O)CP(=O)(O)O the Potency was “inactive”. In the case of CC(N)=O, the Potency was “inactive”. In the case of NC12CC3CC(CC(C3)C1)C2, the Potency was “inactive”. In the case of Cc1cccc(O)c1C, the Potency was “inactive”. With [Cl][In]([Cl])[Cl] the Potency was “inactive”. For O=C(Oc1ccccc1)c1ccccc1O, the Potency was “inactive”. In the case of CC(C)CCOCc1ccccc1, the Potency was “inactive”. For CN(C)c1ccc(C(=C2C=CC(=[N+](C)C)C=C2)c2ccccc2)cc1, the Potency was 195 nM (active). For CCCCC/C=C/CC1CC(=O)OC1=O (centres undefined), the Potency was “inactive”. For Cc1occc(=O)c1OC(=O)C(C)C, the Potency was “inactive”. With Nc1ccc(O)cc1 the Potency was 15.1 µM (active) and 25.5 µM (active). With O=C1OC2(c3ccc(O)cc3Oc3cc(O)ccc32)c2ccccc21 the Potency was “inactive”. For CCC(C)(Oc1ccc(C2(c3ccc(OC(C)(CC)C(=O)O)cc3)CCCCC2)cc1)C(=O)O (centres undefined), the Potency was “inactive”. With O=Cc1ccc(Cl)cc1 the Potency was “inactive”. In the case of Cc1ccnc2c1NC(=O)c1cccnc1N2C1CC1, the Potency was “inactive”. With CC(=O)OCC1=C(C(=O)O)N2C(=O)[C@@H](NC(=O)Cc3cccs3)[C@H]2SC1 the Potency was “inactive”. With O=Nc1ccc(Nc2ccccc2)cc1 the Potency was “inactive”. For CC1=C(C=O)C(C)(C)CC=C1, the Potency was “inactive”. For CC[C@H]1CN2CCc3cc(OC)c(OC)cc3[C@@H]2C[C@@H]1C[C@H]1NCCc2cc(OC)c(OC)cc21, the Potency was 4920 nM (active). With CC(C)(C)c1cc(C(C)(C)C)c(O)c(C(C)(C)C)c1 the Potency was “inactive”. For Nc1cc(S(=O)(=O)O)cc2cc(S(=O)(=O)O)cc(O)c12, the Potency was “inactive”. With CC(C)(C)c1ccccc1 the Potency was “inactive”. In the case of CCC[C@H](N[C@@H](C)C(=O)N1[C@H](C(=O)O)C[C@@H]2CCCC[C@@H]21)C(=O)OCC, the Potency was “inactive”. For CCCCC(CC)COC(=O)CC(C(=O)OCC(CC)CCCC)S(=O)(=O)O (centres undefined), the Potency was “inactive”. With Nc1nc2ccccc2[nH]1 the Potency was “inactive”. For Cc1ccc(S(=O)(=O)Oc2ccc(N=Nc3ccc(-c4ccc(N=Nc5c(O)ccc6cc(S(=O)(=O)O)cc(S(=O)(=O)O)c56)c(C)c4)cc3C)cc2)cc1, the Potency was “inactive”. With Cc1cc(C(C)(C)C)c(O)c(C(C)(C)C)c1 the Potency was “inactive”. With CCN(CC)C(=O)Nc1ccc(OCC(O)CNC(C)(C)C)c(C(C)=O)c1 (centres undefined) the Potency was “inactive”.
